Test results taken from the supplement of paper PMC3334620.
The full ranking holds about 33,000 sequences; the median of “E-score (-0.5 to 0.5)” is about -0.032, and the highest 2% start at about 0.36. Only a selection was taken, and the highest values are over-represented in it overall.

What follows are sequences tested against T1, Sko1 (UniProt Q02100) (assay: PBM E-score (8-mer binding enrichment) (E-score (-0.5 to 0.5)); higher = stronger / more preferred TF binding). Conditions: protein concentration: 200 nM; construct: GST-full length.
T1 sequence: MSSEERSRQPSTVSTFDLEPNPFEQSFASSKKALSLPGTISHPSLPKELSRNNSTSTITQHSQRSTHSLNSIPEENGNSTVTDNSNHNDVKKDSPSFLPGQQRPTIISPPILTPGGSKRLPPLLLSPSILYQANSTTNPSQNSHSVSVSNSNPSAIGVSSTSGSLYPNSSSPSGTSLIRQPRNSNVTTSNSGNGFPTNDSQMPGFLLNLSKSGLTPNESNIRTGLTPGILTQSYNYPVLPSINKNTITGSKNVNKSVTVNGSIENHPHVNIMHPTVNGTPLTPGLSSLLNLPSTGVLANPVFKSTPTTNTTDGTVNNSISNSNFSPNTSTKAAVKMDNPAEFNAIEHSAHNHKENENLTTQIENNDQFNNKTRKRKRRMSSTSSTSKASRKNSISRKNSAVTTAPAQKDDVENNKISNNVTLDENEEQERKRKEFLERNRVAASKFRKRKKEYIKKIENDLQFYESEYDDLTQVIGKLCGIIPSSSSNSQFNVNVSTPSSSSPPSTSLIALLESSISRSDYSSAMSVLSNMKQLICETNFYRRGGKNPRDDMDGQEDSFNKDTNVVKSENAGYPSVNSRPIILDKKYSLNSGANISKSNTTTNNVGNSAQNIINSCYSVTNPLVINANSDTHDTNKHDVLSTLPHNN
Description: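 Universal 'all 10-mer' protein binding microarrays (Agilent AMADID 015681) probed with GST-tagged S. cerevisiae TFs (full-length or DBD) made by in vitro transcription/translation (PURExpress), about 100-200 nM. Bound TF was detected with fluorescent anti-GST. Each ungapped 8-mer (which stands for itself and its reverse complement) is scored by the PBM enrichment score (E-score), a modified Wilcoxon-Mann-Whitney statistic from -0.5 to +0.5, computed with the Universal PBM Analysis Suite. Scale: above 0.35 generally sequence-specific binding.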

Sequence	PBM E-score
ACATTACG	0.425
GCACCGCC	-0.218
GAACGACC	-0.306
AGAGAGGC	-0.353
CTTACGGC	-0.277
GGGCTAAA	-0.182
GCGCCACC	-0.291
ACGGCTCG	-0.0111
CGAGTCGC	-0.243
AGATGGTC	-0.139
CGCTCTTA	0.112
ATTCGAAG	0.0402
GGTAGCCA	-0.238
GTACGTAA	0.487
CGGTTAAC	0.0142
ACGTCGGC	0.348
ATTGGAGA	0.0978
CCAATGAC	0.253
GCCGTAAA	0.107
CCTACGGA	-0.182
ATCATTGA	0.272
ACGTGAGG	0.276
CGGACGTC	0.292
ATACATCG	0.196
AGAACGTC	0.314

Sequence	PBM E-score
GATTACGC	0.425
AGACTTAT	-0.0312
ACCACGGG	-0.243
GTACGGTA	0.207
CCGCAATA	0.0923
AGTCAACA	0.0814
CAAACGTA	0.416
AGTCCGTA	-0.218
ATCGTAAA	0.32
ACACGAGT	-0.0245
GCGTACAA	0.146
GTTGCACA	0.0444
ACTCTCTG	-0.135
CGTCGTAG	0.0813
TGACGAAA	0.463
CCATTACG	0.438
GAGTCATA	0.122
AATTACAG	0.113
AAACGTAT	0.429
AGCTCTTA	0.0315
TACGCAAA	0.415
ACGTCTTG	0.39
ACTTTCAA	0.0541
GTCATGAC	0.392
ACGCCTGA	0.15

Sequence	PBM E-score
CGATGACC	0.0462
ATATAGAG	-0.151
AAGTCAGT	-0.0135
ACATCTAG	-0.0627
CAATAGCA	-0.132
AGCGCTGC	-0.167
AGTAATGC	0.0678
TATCAGCA	0.0232
ACGTAAAG	0.461
ATAATTAA	0.285
GAAGGTAA	0.0069
CACACATA	0.0532
AGTAAACA	0.0928
CATGACTC	-0.0516
CGTCAGAA	0.37
TACGTGCA	0.423
CATTGGTC	-0.282
GGCCTCAC	-0.0829
GGACGTAA	0.426
GTCTATGA	0.238
TCGCGACA	-0.0189
GGACACTA	-0.125
CGTAATAG	0.435
AACTTACG	0.408
ATAATACC	0.138

Sequence	PBM E-score
CCGTCACA	0.163
AATGACCG	0.0453
GGCACGCA	-0.00979
GACCTTAC	0.0378
ATACGTGG	0.429
CACGCGTC	0.291
CCATTGAG	0.00857
AGCCGTAT	-0.0778
GGTGGCAA	-0.169
CTGTCGGC	-0.148
CGTTTAAA	0.277
GTAGCGGA	-0.0973
CTAACGTC	0.338
ATGACGCA	0.492
ATACGTGA	0.426
TTTTAAAA	0.233
AAACGTAC	0.37
CGTAACGC	0.34
ATGTGACC	-0.0234
ATATGACG	0.477
ATCACGCC	0.0558
GGATGCAC	-0.16
ATCGCTAG	-0.0122
CCGTAAAG	0.0256
CGTATACA	0.372

Sequence	PBM E-score
AGCTGACG	0.347
ACCAATGG	-0.28
ATGACCCG	-0.254
CCACCAAG	-0.374
CCTGGTAA	-0.124
CACGCACC	0.115
AAACAATC	0.0366
GACATCAC	0.382
CCGTAGGC	-0.293
ACACCTTG	0.00022
ACTTAAAA	0.241
CTACGTAC	0.449
CAGGCCGA	-0.182
ATCGTCAT	0.469
ATAATGAT	0.278
GACCGCTC	-0.21
ATGACATA	0.437
CCCCGTAG	-0.2
ATAGGTCG	-0.195
AATACGCA	0.407
AGACAGAT	0.0457
CTGACGAC	0.342
CATGACGA	0.463
GCAAACCA	-0.0509
GAGACTGC	-0.054

Sequence	PBM E-score
GGTAAAAA	0.0275
ATTGCCAC	-0.11
CGGTCATC	-0.0713
AGATGCAT	-0.0801
GGTTGCCA	-0.215
AGACGGAA	-0.136
ATTCACGG	0.095
GCGTTGGA	-0.00317
ATTACTCG	0.204
CACGTGTA	0.399
CCCAATAC	0.0194
AACATACT	0.0365
GATTACAC	0.0868
TACGGTGA	0.0938
AAGTACGA	0.201
ACCGACGC	0.0727
ACATACGT	0.459
TATAGAAA	0.0683
CCGCTCAC	-0.0552
AAAGCGGT	-0.0789
CCGTAGAC	-0.135
AACGCGTA	0.287
CTGACGGA	0.0532
CCTACGAA	0.0841
ACATCATC	0.43

Sequence	PBM E-score
AAATTACT	0.196
ACTGACGA	0.364
CCGTGACC	-0.28
AGCGCGAA	0.13
CGAACGTC	0.238
CCAGAGAC	-0.251
CCGTATGC	-0.0726
CAAGAGCA	-0.0878
CTTCCTTC	-0.284
CATTGACA	-0.0852
AAGACTGT	-0.142
AACGAAAT	0.261
CGTCAGGC	0.272
CAAGGTCA	-0.144
TGACATAA	0.424
GGTCAAAA	0.096
TTACGGAA	0.246
ACCTAACT	0.0945
ACCCACGA	-0.0425
AACACGAG	0.033
ACACGTTC	0.214
CTGCGTCC	-0.112
